Reference: PubChem BioAssay AID493152 (Sanford-Burnham Center for Chemical Genomics, 2011)
This is one part of the list. Values without a mark were called inactive. Calls of active or inactive are those of the source.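 How the source made its calls: active means inhibition reaching a set limit in any replicate at 20 µM, the limit being 80% of the first screen's; inactive means the rest.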

What follows are compounds tested against DNA dC->dU-editing enzyme APOBEC-3G (Homo sapiens) (UniProt Q9HC16) (assay: APOBEC3G deaminase inhibitor retest, confirmation, biochemical, fluorescence, single-stranded DNA substrate, single concentration (AID 493152)). Settings: recombinant A3G ssDNA deaminase, UDG/FAM-TAMRA fluorescence; at 20 µM; stronger effect = higher value.
Sequence of DNA dC->dU-editing enzyme APOBEC-3G (Homo sapiens) (Q9HC16 whole entry, looked up): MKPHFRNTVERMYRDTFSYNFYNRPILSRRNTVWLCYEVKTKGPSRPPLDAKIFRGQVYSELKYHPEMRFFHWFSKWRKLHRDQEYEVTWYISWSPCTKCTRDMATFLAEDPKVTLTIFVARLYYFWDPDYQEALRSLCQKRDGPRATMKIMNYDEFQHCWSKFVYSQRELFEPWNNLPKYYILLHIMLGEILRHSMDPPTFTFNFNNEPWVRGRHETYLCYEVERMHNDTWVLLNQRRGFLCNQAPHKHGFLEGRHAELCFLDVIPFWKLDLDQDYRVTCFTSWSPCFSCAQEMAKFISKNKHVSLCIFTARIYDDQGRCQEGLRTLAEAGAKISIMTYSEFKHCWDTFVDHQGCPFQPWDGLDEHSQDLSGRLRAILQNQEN
COc1ccc(OCc2nnc3n2N=C(c2ccccc2)C(CC(=O)O)S3)cc1 (centres undefined) was tested, and the inhibition was 27.3% (active). With Nc1ccccc1SC(C[N+](=O)[O-])c1ccccc1 (centres undefined) the inhibition was 83.4% (active). Cc1cc(C)c2c(-c3ccc(F)cc3)c(C#N)c(=O)n(C)c2n1 was tested, and the inhibition was -1.37%. With CC(=O)N1CC[n+]2c(-c3ccc([N+](=O)[O-])cc3)csc21 the inhibition was 50.5% (active). S=c1[nH]ccn1-c1ccc(Cl)cc1 was tested, and the inhibition was 74% (active). COc1cccc(C(=O)CC(=O)C(=O)Nc2ccc([N+](=O)[O-])cc2C)c1 was tested, and the inhibition was 2.17%. S=c1[nH]nc(Nc2ccccc2)s1 was tested, and the inhibition was 68.3% (active). With S=c1[nH]nc(-c2cc(-c3ccccc3)n[nH]2)n1/N=C/c1c2ccccc2cc2ccccc12 the inhibition was 8.05%. In the case of Fc1ccc(Nc2nnns2)cc1, the inhibition is reported as 23.7% (active). In the case of Cc1ccnc(-n2sc3ccccc3c2=O)n1, the inhibition is reported as 55.1% (active). S=c1[nH]nc(NCCc2ccccc2)s1 was tested, and the inhibition was 81.5% (active). Cc1ccc(C(=O)c2c(NC(=O)c3ccccc3)sc(C)c2C)cc1 was tested, and the inhibition was 24.2% (active). For Cc1ccc(NC(=O)c2sc3nc(N)c(C#N)cc3c2N)cc1, the inhibition was -7.68%. For CC(=O)N(C1=C(Cl)C(=O)c2ccccc2C1=O)c1ccc(C(=O)O)cc1, the inhibition was 99.2% (active). With COc1ccccc1-n1c(-c2cc(-c3ccco3)[nH]n2)n[nH]c1=S the inhibition was 50.2% (active). For Cc1nc2scc(-c3cccs3)c2c(=O)n1N, the inhibition was 0.32%. Cc1cc(-c2n[nH]c(=S)n2/N=C/c2ccco2)n[nH]1 was tested, and the inhibition was 58.5% (active). In the case of CCOc1cc(C(=S)N2CCOCC2)ccc1O, the inhibition is reported as 65.3% (active). In the case of O=c1[nH]c2ccccc2n2c(-c3ccccc3)nnc12, the inhibition is reported as 26% (active). CCn1c(CN2C(=O)CSc3ccccc32)n[nH]c1=S gave an inhibition of 23.9%. For S=c1[nH]nc(-c2ccc(Cl)cc2)n1CC1CCCO1 (centres undefined), the inhibition was 55.9% (active). With COc1ccc(OCc2n[nH]c(=S)n2N)cc1 the inhibition was 56.2% (active). With Cn1c2ccccc2c(=O)c2c(=O)n(Cc3ccco3)c(COc3ccccc3)nc21 the inhibition was 22%. O=C1CC(Sc2ncn[nH]2)C(=O)N1c1ccccc1 (centres undefined) was tested, and the inhibition was 40.4% (active).
